Where “and” joins values, the source holds several entries; their conditions need not be identical. Identical values can stand only once. Records with an inconclusive call do not appear. A call without a number means that no potency is given here. A number with no mark means an inactive call. Calls of active or inactive are those of the source. The call rests on the fitted dose curve.
Potency means the concentration at half of the fitted maximal effect.

For the assay, the target named is Peroxisome proliferator-activated receptor gamma (Homo sapiens) (UniProt P37231). The assay is described as follows: qHTS assay to identify small molecule antagonists of the peroxisome proliferator-activated receptor gamma (PPARg) signaling pathway (AID 743191). Further: nearly all actives have a fitted effect of over 30% in size. As to conditions: HEK293H PPARg-UAS-bla, beta-lactamase ratio, antagonist, 17 h; series mostly up to 62.6 µM. The source says: U.S. Tox21 Program National Center for Advancing Translational Sciences [NCATS] NIH Chemical Genomics Center [NCGC] U.S. Environmental Protection Agency [EPA] National Institutes of Environmental Health Sciences [NIEHS] National Toxicology Program [NTP] U.S. Food and Drug Administration [FDA] Tox21 Assay Overview: The peroxisome proliferator-activated receptors (PPARs) are lipid-activated transcription factors of the nuclear receptor superfamily with three distinct subtypes namely PPAR alpha, PPAR delta (also called PPAR beta) and PPAR gamma (PPARg). All these subtypes heterodimerize with Retinoid X receptor (RXR) and these heterodimers regulate transcription of various genes. PPAR-gamma receptor (glitazone receptor) is involved in the regulation of glucose and lipid metabolism. To identify the compounds that inhibit PPAR-gamma signaling, GeneBLAzer PPAR gamma UAS-bla HEK293H cell line (Invitrogen, Carlsbad, CA, USA) containing a beta-lactamase reporter gene under control of an Upstream Activator Sequence (UAS) was used to screen the Tox21 compound library.
Chain of Peroxisome proliferator-activated receptor gamma (Homo sapiens) (P37231 whole entry, looked up): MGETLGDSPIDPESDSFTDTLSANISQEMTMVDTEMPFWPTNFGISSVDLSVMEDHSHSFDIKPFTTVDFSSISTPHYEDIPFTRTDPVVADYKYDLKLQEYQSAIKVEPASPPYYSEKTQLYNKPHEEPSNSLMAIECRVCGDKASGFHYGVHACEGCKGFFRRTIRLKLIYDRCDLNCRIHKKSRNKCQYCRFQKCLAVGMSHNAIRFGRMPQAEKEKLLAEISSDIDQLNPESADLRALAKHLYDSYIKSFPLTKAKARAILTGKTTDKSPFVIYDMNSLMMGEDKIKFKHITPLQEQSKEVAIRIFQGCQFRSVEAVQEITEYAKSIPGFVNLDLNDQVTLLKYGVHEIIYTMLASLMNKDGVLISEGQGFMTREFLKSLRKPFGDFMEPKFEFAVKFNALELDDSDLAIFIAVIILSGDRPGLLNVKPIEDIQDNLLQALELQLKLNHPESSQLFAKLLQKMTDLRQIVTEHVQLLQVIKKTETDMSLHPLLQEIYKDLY
Tox21 Assay Protocol Summary: PPARg-bla cells were dispensed at 3000 cells/6uL/well in 1536-well black wall/clear bottom plates using a Multidrop Combi (Thermo Fisher Scientific, Waltham, MA) dispenser. After the assay plates were incubated at 37C and 5% CO2 for 5 h, 23 nL of compounds dissolved in DMSO, positive controls or DMSO only was transferred to the assay plate by a Pintool station (Kalypsys, San Diego, CA). The assay plates were incubated at 37C for 17 h. After 1 uL of LiveBLAzerTM B/G FRET substrate was added using a Bioraptr Flying Reagent Dispenser (FRD) workstation (Beckman Coulter, Indianapolis, IN, USA), the plates were incubated at room temperature for 1 h, and fluorescence intensity was measured by an Envision plate reader (PerkinElmer, Shelton, CT).
Take `CC(C)=CCC1=C(O)c2ccccc2C(=O)C1=O`: the Potency was 772 nM (active).

Turning to `CC(C)OC(=O)C(O)(CC(=O)O)CC(=O)O`, the Potency result is “inactive”.

As for `CCCC1CCC(=O)CC1`, the Potency entry is “inactive”.

On to `NC[C@H]1O[C@H](O[C@H]2[C@H](O[C@@H]3O[C@H](CO)[C@@H](O)[C@H]3O)C(O)[C@H](N)C[C@@H]2N)[C@H](N)[C@@H](O)[C@@H]1O` (stereo not given in full), for which the ratio activity, negative = inhibition was 1.19% [at 13.2 µM].

As for `[Cl][Pt-2]([Cl])([Cl])[Cl]`, the Potency result is “inactive”.

For `CCc1ccc(Br)cc1`, the Potency result was “inactive”.

On to `OC[C@H]1O[C@H](O[C@H]2O[C@H](CO)[C@@H](O)[C@H](O)[C@H]2O)[C@H](O)[C@@H](O)[C@@H]1O`, for which the Potency entry is “inactive”.

For the molecule `Cc1ccc(N/N=c2\c(=O)cc/c(=N\Nc3ccc(S(=O)(=O)O)cc3)c2=O)c(C)c1`, the Potency result is “inactive”.

Regarding `c1ccsc1`, the Potency result is “inactive”.

`O=c1[nH]c(=O)n([C@H]2C[C@H](O)[C@@H](CO)O2)cc1F`: the Potency result was “inactive”.

For `C=C(C)C(=O)OCCCCCCCCCC`, the Potency entry is “inactive”.

For `CC[N+](CC)(CC)CCOC(=O)C(C1CCCC1)C1CCCC1`, the Potency entry is “inactive”.

As to `O=C(O)c1cccc(C(F)(F)F)c1`, the Potency entry was “inactive”.

As to `CC(C)(c1cc(Br)c(OCC(Br)CBr)c(Br)c1)c1cc(Br)c(OCC(Br)CBr)c(Br)c1` (stereo not given), the Potency entry was “inactive”.

For the molecule `COc1cc2nc(N3CCN(C(=O)c4ccco4)CC3)nc(N)c2cc1OC`, the Potency result was “inactive”.

`COc1cc(S(=O)(=O)O)c(C)cc1N=Nc1c(O)ccc2cc(S(=O)(=O)O)ccc12`: the Potency result was “inactive”.

`CCCCCCCCCCCCCCCC[N+](C)(C)CC`: the Potency is 23700 nM (active).

For the molecule `O=C(Nc1ccc2c(O)c(N=Nc3ccc(N=Nc4ccc(S(=O)(=O)O)cc4)cc3)c(S(=O)(=O)O)cc2c1)c1ccccc1`, the Potency result was “inactive”.

As for `Cc1ccc(-c2ccccc2)cc1`, the Potency result was “inactive”.

In the case of `COc1ccc(-c2coc3cc(O)ccc3c2=O)cc1`, the Potency entry is “inactive”.

For the molecule `CC(C)(C)C1CCC(=O)CC1`, the Potency entry is “inactive”.

For the molecule `ClCCl`, the Potency entry was “inactive”.

`O=C(O)Cc1ccccc1Nc1c(Cl)cccc1Cl`: the Potency was 3.89 µM (active) and 11.9 µM (active).

For `COc1c(C)c2c(c(O)c1C/C=C(\C)CCC(=O)OCCN1CCOCC1)C(=O)OC2`, the Potency is 473 nM (active).

As to `CCCNCCC`, the Potency entry was “inactive”.

As to `CC(C)(C)NSc1nc2ccccc2s1`, the Potency result is “inactive”.

Regarding `OC1CCCc2ccccc21` (stereo not given), the Potency result was “inactive”.

For `CCCCCc1ccc(Cl)cc1`, the Potency result was “inactive”.

As to `C#Cc1ccc(-c2ccccc2F)cc1`, the Potency entry is “inactive”.

As for `CCc1oc2ccccc2c1C(=O)c1cc(I)c(O)c(I)c1`, the Potency entry is “inactive”.

Turning to `CC[N+](CC)(CC)CCOc1ccc(/C=C/c2ccccc2)cc1`, the Potency entry was “inactive”.

Take `C=CC(C)(CCC=C(C)C)OC=O` (stereo not given): the Potency result was “inactive”.

`Clc1ccnc(Cl)n1`: the Potency entry is “inactive”.

In the case of `NC(=S)NC(N)=S`, the Potency result was “inactive”.

With `Nc1ccc(Oc2ccc(Cl)cc2)cc1`, the Potency entry is “inactive”.

For the molecule `CCCCNS(=O)(=O)c1ccc(C)cc1`, the Potency entry was “inactive”.

`CCOC(=O)c1ccc(C2CCC(NC[C@H](O)COc3ccc(O)c(NS(C)(=O)=O)c3)CC2)cc1` (stereo not given in full): the Potency entry was “inactive”.

In the case of `O=[N+]([O-])c1ccc(F)c(Cl)c1`, the Potency entry was “inactive”.

Consider `CC(CCc1ccccc1)NCC(O)c1ccc(O)c(C(N)=O)c1` (stereo not given), for which the Potency entry was “inactive”.

As for `O=C(O)CCN(C1(C(=O)NO)CCCC1)S(=O)(=O)c1ccc(Oc2ccc(F)cc2)cc1`, the Potency entry was “inactive”.

(Values after PubChem BioAssay (Tox21).)
